Sampled rows, rich in hits. Any-hit rate of the full collection: about 4.8%.
Calb FLC: affects C. albicans growth with fluconazole; C. albicans CaCi-2 (fluconazole-resistant clinical isolate) + fluconazole, Alamar Blue growth, 48 h; growth inhibition, % (test concentration not listed); actives 0.57% (n = 300,000); AID 1979;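 active = growth inhibition above about 58% in most replicates, limit read from the data, passing the limit was not always enough; inconclusive = exactly half the replicates above a set limit; inactive = most replicates below a set limit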;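 also: all wells also contain fluconazole at 8 µg/ml as a sub-toxic cotreatment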
Beta cell apopt: beta cell apoptosis inhibition. INS-1E cytokine-induced death, ATP luminescence, 48 h; percent of positive-control rescue, neutral wells zero. protection from apoptosis, % (test concentration not listed). actives 0.8% (n = 300,000). AID 435005;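 active = Every replicate reaches about 75%, or at least half do and their mean reaches it too, limit read from the data; inconclusive = At least half of replicates reach the limit but their mean does not; inactive = Under half of replicates reach the limit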;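 also: higher means more ATP so stronger rescue from cytokine killing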
CSC inhib: cancer stem cell inhibition. AID 2717. actives 1.1% (n = 300,000). cancer stem cell-like cells viability, luminescence. inhibition, % at 7.5 µM; in the data active = inhibition above about 75%; inconclusive = no clear call, values can overlap the other calls; tested in HMLE shEcad cells
Mdm2-MdmX inh: human Mdm2/MdmX binding inhibition | SaOS-2 split-luciferase Mdm2/MdmX complementation, luminescence | inhibition, % at 8 µM | actives 3% (n = 330,000);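 active = inhibition of at least 50% at 8 µM in the primary screen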
Target sequence (O15151 whole entry, looked up): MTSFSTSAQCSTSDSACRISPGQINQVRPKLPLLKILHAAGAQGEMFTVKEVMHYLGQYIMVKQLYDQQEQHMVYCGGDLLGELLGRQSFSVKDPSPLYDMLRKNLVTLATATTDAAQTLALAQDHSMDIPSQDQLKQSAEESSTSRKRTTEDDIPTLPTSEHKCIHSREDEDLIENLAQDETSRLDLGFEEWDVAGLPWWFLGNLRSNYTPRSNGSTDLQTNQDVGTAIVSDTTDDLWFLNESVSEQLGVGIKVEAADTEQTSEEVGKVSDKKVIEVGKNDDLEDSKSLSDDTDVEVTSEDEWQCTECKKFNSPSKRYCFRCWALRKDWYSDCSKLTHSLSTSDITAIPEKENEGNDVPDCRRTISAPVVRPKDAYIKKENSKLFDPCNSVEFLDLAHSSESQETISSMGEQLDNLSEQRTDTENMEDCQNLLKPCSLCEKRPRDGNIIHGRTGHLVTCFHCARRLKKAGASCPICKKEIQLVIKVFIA
Target sequence (Q00987 whole entry, looked up): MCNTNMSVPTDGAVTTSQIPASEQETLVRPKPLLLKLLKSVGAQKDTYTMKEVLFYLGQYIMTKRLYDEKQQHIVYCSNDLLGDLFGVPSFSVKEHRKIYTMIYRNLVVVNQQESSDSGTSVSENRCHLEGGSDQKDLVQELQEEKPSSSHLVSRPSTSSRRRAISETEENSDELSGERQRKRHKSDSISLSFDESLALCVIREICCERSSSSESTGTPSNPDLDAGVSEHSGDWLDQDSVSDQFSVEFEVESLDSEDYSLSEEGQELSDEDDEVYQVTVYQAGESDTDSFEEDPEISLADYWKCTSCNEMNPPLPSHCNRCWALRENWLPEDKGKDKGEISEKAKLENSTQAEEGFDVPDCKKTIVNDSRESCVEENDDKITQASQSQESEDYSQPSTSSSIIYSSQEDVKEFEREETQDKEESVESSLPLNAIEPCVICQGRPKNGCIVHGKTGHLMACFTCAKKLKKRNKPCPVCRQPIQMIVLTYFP
MPTP inh: inhibitors of mitochondrial permeability transition pore; actives 1.4% (n = 360,000); isolated mouse mitochondria, Ca2+ swelling absorbance, 30 min; inhibition, % at 10 µM;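 active = inhibition of 50% or more, scaled per plate between neutral and stimulator controls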
Mdm2 MdmX conf: human Mdm2/MdmX binding inhibition, confirmed; shares compounds with Mdm2-MdmX inh; luminescent assay; inhibition, % at 8 µM; actives 55% (n = 10,000); AID 489028; in the data active = inhibition above about 40%
Full FLuc ctr: counter-screen for Mdm2/MdmX inhibitors: full-length luciferase | actives 77% (n = 6,200) | SaOS-2 full-length luciferase counterscreen, luminescence | shares compounds with Mdm2-MdmX inh | inhibition, % at 8 µM;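 active = mean inhibition at 8 µM reaching about 37%, which flags the compound as non-specific, limit read from the data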;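 also: p53-null SaOS-2 cells with luciferase driven by a doxycycline-inducible promoter; compound on cells about two nights before reading with doxycycline added after day one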
Of the large screens only hits and unclear results are named; the others gave an inactive call (follow-up assays come after a bar, where shown).

O=C(NC1=C(NC2CCS(=O)(=O)C2)C(=O)c2ccccc2C1=O)c1ccccc1 (stereo not drawn)	Mdm2-MdmX inh 90 | Mdm2 MdmX conf 60 | Full FLuc ctr 49
CCCCc1ccc(NC(=O)CSc2nc(=O)n(CCN(CC)CC)c3c2CCC3)cc1	CSC inhib 80, Mdm2-MdmX inh 59 | Mdm2 MdmX conf inactive | Full FLuc ctr 62
CC(C)c1onc(C(=O)Nc2cccc(O)c2)c1[N+](=O)[O-]	none (no result: CSC inhib)
CCN(CC(O)COc1ccc(OCC(O)CN(CC)C2CCCCC2)cc1)C1CCCCC1 (stereo not drawn)	Mdm2-MdmX inh 69.2 | Mdm2 MdmX conf inactive
Cc1oc(-c2ccccc2Cl)nc1Cn1cccc1C1=NC(c2ccccc2)CO1 (stereo not drawn)	Mdm2-MdmX inh 55 | Mdm2 MdmX conf 57 | Full FLuc ctr 90
COc1cccc2c1C(=O)c1c(O)c3c(c(O)c1C2=O)C[C@@](O)(C(=O)CO)C[C@@H]3O[C@H]1C[C@H](N)[C@H](O)[C@H](C)O1	Mdm2-MdmX inh 99 (no result: Calb FLC) | Mdm2 MdmX conf 99 | Full FLuc ctr inactive
CCOc1cc(CNc2ccc(Br)cc2)cc(Br)c1OCC(=O)NC(C)(C)C	CSC inhib inconclusive, Mdm2-MdmX inh 56 | Mdm2 MdmX conf inactive
Cc1ccc(OCC(=O)Nc2ccc(Cl)cc2)c(-n2nc3ccccc3n2)c1	Mdm2-MdmX inh 77.6 | Mdm2 MdmX conf 71.8 | Full FLuc ctr 80.6
CN(C)c1ccc(N=Nc2ccc(C(=O)O)cc2)cc1	none
N=c1n(CC(=O)c2cccc([N+](=O)[O-])c2)c2ccccc2n1Cc1ccccc1	Mdm2-MdmX inh 92 | Mdm2 MdmX conf inactive
COc1ccc(CC(=O)Nc2cccc(-c3nnc(-c4cccc(C)c4)o3)c2)cc1OC	Beta cell apopt 106.0, Mdm2-MdmX inh 93.4 | Mdm2 MdmX conf 61.1 | Full FLuc ctr 41.1
CC(=O)n1cc(N(C(=O)CCl)c2ccc(C)cc2)c2ccccc21	Mdm2-MdmX inh 99 | Mdm2 MdmX conf 100 | Full FLuc ctr 52
CC1(c2nnnn2Cc2ccccc2)CCC(=O)N1Cc1cccs1 (stereo not drawn)	none (no result: Calb FLC, Beta cell apopt, CSC inhib, Mdm2-MdmX inh)
CCN(CC)CCCNC(=O)c1ccc2c(Cl)c3c(nc2c1)CCCC3	Calb FLC inconclusive, Mdm2-MdmX inh 84 | Mdm2 MdmX conf 49 | Full FLuc ctr inactive
CC(=O)OC[C@@H]1CN(Cc2ccccc2)C[C@H](n2cnc3c(N4CCOCC4)ncnc32)O1	none (no result: Calb FLC, Beta cell apopt, CSC inhib, Mdm2-MdmX inh)
CC(N)C(=O)NC(C(=O)NC(C)C(=O)Nc1cccc2ccccc12)C(C)C (stereo not drawn)	none (no result: Calb FLC, Beta cell apopt, CSC inhib, Mdm2-MdmX inh)
CCN1C(=O)[C@H]2[C@@H](c3ccc(-c4ccc(Cl)c(Cl)c4)cc3)N[C@@](Cc3ccccc3)(C(=O)OC)[C@H]2C1=O	Mdm2-MdmX inh 57.0 | Mdm2 MdmX conf inactive
CCN(CC)CCSc1nc(O)c(-c2ccccc2)c(=O)n1-c1ccccc1	none
O=C(Nc1c(-c2ccccc2)[nH][nH]c1=O)c1ccc(Br)cc1	none (no result: Calb FLC, Beta cell apopt, CSC inhib, Mdm2-MdmX inh)
O=C(NC(=S)Nc1cccc2cnccc12)c1ccccc1	Mdm2-MdmX inh 61 | Mdm2 MdmX conf inactive
COc1ccc(-c2nc(-c3ccc(NC(=O)c4ccc(Br)o4)cc3)no2)cc1OC	CSC inhib 79, Mdm2-MdmX inh 78 (no result: Beta cell apopt) | Mdm2 MdmX conf inactive
CCOc1ccc(/C=C2\SC(=S)N(CCC(=O)N(CCO)c3ccccc3)C2=O)cc1	Mdm2-MdmX inh 65 | Mdm2 MdmX conf inactive
COc1cc(NC(=O)c2cc(Cl)ccc2Cl)ccc1-c1cc2ccccc2oc1=O	none (no result: CSC inhib)
COc1ccc(OC)c(C2CC(c3ccccc3)=NN2C(=S)Nc2ccccc2)c1 (stereo not drawn)	Mdm2-MdmX inh 72 | Mdm2 MdmX conf 58 | Full FLuc ctr 63
Cn1c(=O)n(C)c2cc(NC(=O)CCl)ccc21	Mdm2-MdmX inh 69.4 | Mdm2 MdmX conf 67.0 | Full FLuc ctr 45.7
CCn1c(=O)cc(SCC(=O)NCc2ccc(C)o2)c2ccccc21	Mdm2-MdmX inh 60 (no result: CSC inhib) | Mdm2 MdmX conf inactive
CC(C)n1c(SCC(=O)Nc2ccc(N3CCOCC3)cc2)nnc1-c1ccco1	none
COC(=O)C1(C(=O)OC)C[C@H](/C=C/c2ccccc2)N(Cc2ccccc2OC)[C@@H]1c1ccccc1	none (no result: Calb FLC, Beta cell apopt, CSC inhib, Mdm2-MdmX inh)
CCc1nc2ccc(C(=O)NCCCN3CCCC3=O)cn2c1N(C)C(=O)COc1ccccc1	none (no result: Calb FLC, Beta cell apopt, CSC inhib, Mdm2-MdmX inh)
CCOCCCNC(=O)/C(C#N)=C/c1ccc(Cl)c([N+](=O)[O-])c1	Mdm2-MdmX inh 73 | Mdm2 MdmX conf inactive
COc1cc([N+](=O)[O-])ccc1NC(=O)CC1SC(=Nc2ccc(F)cc2)N(CCC2=CCCCC2)C1=O (stereo not drawn)	Beta cell apopt 110, CSC inhib inconclusive, Mdm2-MdmX inh 77 | Mdm2 MdmX conf 85 | Full FLuc ctr 65
O=C(Nc1nc2ccc(F)cc2s1)c1ccccn1	Beta cell apopt 75.7, Mdm2-MdmX inh 92.5 (no result: MPTP inh) | Mdm2 MdmX conf 65.2 | Full FLuc ctr 58.2
CCCOc1ccc(NC(=O)CC2C(=O)N(CC)C(=S)N2CCCN2CCN(Cc3ccccc3)CC2)cc1 (stereo not drawn)	Mdm2-MdmX inh 81.1 | Mdm2 MdmX conf 46.5 | Full FLuc ctr 65.5
COc1ccc(C(CNC(=O)C(Cc2ccccc2)NC(N)=O)N(C)C)cc1 (stereo not drawn)	none
CC1(C)OC(=O)C2=C(C[C@@H](C3CC3)O[C@@H]2C2CC2)O1	none (no result: Calb FLC, Beta cell apopt, CSC inhib, Mdm2-MdmX inh)
CCOc1ccc(-n2cc(-c3ccccc3)c3c(N4CCOCC4)ncnc32)cc1	CSC inhib 104.3, Mdm2-MdmX inh 74.2 | Mdm2 MdmX conf 64.7 | Full FLuc ctr 82.6
Cc1cc(C)nc(NC(N)=NCCc2ccccc2)n1	none (no result: Calb FLC, Beta cell apopt, CSC inhib, Mdm2-MdmX inh)
Cc1noc(C)c1C(=O)OCC(=O)NCc1ccc(Cl)cc1	none (no result: Calb FLC, CSC inhib)
CCOC(=O)c1c(-c2ccccc2)oc2ccc(O)c(CN3CCN(C)CC3)c12	Mdm2-MdmX inh 51 | Mdm2 MdmX conf 45 | Full FLuc ctr 59
O=C(N/N=C(\c1ccccc1)c1cccnc1)c1cccc(F)c1	Beta cell apopt 107.9, CSC inhib 109.4, Mdm2-MdmX inh 98.7 | Mdm2 MdmX conf 80.4 | Full FLuc ctr inactive
Cc1ccc(-n2c(C)cc(C3N=C(N)Nc4nc5ccccc5n43)c2C)c(C)c1 (stereo not drawn)	Mdm2-MdmX inh 72 | Mdm2 MdmX conf inactive
O=C(C(=O)N1CCN(c2ccccc2F)CC1)c1ccccc1	none (no result: Calb FLC, Beta cell apopt, CSC inhib, Mdm2-MdmX inh)
O=C(CN1C(=O)S/C(=C/c2ccncc2)C1=O)N1CCOCC1	Mdm2-MdmX inh 65.1 | Mdm2 MdmX conf inactive
CC(C)NC(=O)C1(C)CSCC(=O)N1C1CCN(Cc2ccccc2)CC1 (stereo not drawn)	none (no result: Calb FLC, Beta cell apopt, CSC inhib, Mdm2-MdmX inh)
OCCNc1nc2nonc2nc1NCCO	none
CCNC(=O)c1c(O)c2ccccc2[nH]c1=O	Mdm2-MdmX inh 76 | Mdm2 MdmX conf 53 | Full FLuc ctr 76
COc1cc(C(=O)Nc2ccc3c(c2)nc(C)n3C)cc(OC)c1OC	Mdm2-MdmX inh 67 | Mdm2 MdmX conf 43 | Full FLuc ctr 61
Oc1cccc(C(Nc2nccs2)c2ccc3cccnc3c2O)c1 (stereo not drawn)	Calb FLC 103, Beta cell apopt 77, CSC inhib 110, Mdm2-MdmX inh 77 | Mdm2 MdmX conf 81 | Full FLuc ctr inactive
COc1ccc(C2Nc3cccc(O)c3C(=O)N2Cc2ccccc2)cc1COc1ccc(NC(C)=O)cc1 (stereo not drawn)	none (no result: Calb FLC, Beta cell apopt, CSC inhib, Mdm2-MdmX inh)
O=C(c1ccccc1)n1c2ccccc2c(=O)n1-c1ccccc1CCl	none (no result: Calb FLC, Beta cell apopt, CSC inhib, Mdm2-MdmX inh)
CC(=O)NC(c1cccc([N+](=O)[O-])c1)c1ccc2cccnc2c1O (stereo not drawn)	Beta cell apopt 97, CSC inhib 102, Mdm2-MdmX inh 77 | Mdm2 MdmX conf 81 | Full FLuc ctr inactive
COc1ccc(CN2C(=O)c3ccccc3C(/C=N/OCc3ccc(Cl)cc3)C2=O)cc1 (stereo not drawn)	Mdm2-MdmX inh 66.6 (no result: CSC inhib) | Mdm2 MdmX conf inactive

Assay outcomes: PubChem BioAssay, several laboratories
